The source of these data is PubChem BioAssay (EPA / NIEHS).

Holding throughout (settings): mRNA level, 48 h; actives raise or lower the signal
Read-out in experiment [1]: Insulin-like growth factor-binding protein 1 (IGFBP1), IGFBP1 (gene 3484)
Description: LTEA_HepaRG_IGFBP1: Life Technologies and Expression Analysis (LTEA) Assay for Insulin-like growth factor-binding protein 1 (IGFBP1) using HepaRG (AID 2283508). The gist of the method: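 Differentiated human HepaRG cells in serum-free induction medium were exposed in duplicate for 48 h to eight concentrations, top 100 uM with half-log dilutions, in 0.5% DMSO. Transcript levels came from qRT-PCR normalised to ACTB, GAPDH and POLR2A, fitted bidirectionally against DMSO.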

Read-out in experiment [2]: Interleukin 6 (IL6), IL6 (gene 3569)
Description: LTEA_HepaRG_IL6: Life Technologies and Expression Analysis (LTEA) Assay for Interleukin 6 (IL6) using HepaRG (AID 2283509). Summed up: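 HepaRG cells exposed in duplicate for 48 h to eight half-log concentrations, top 100 uM, in 0.5% DMSO serum-free induction medium. mRNA measured by qRT-PCR, normalized to ACTB, GAPDH and POLR2A. Bidirectional fit versus DMSO.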

Read-out in experiment [3]: Interleukin 6 Receptor (IL6R), IL6R (gene 3570)
Kind of experiment: LTEA_HepaRG_IL6R: Life Technologies and Expression Analysis (LTEA) Assay for Interleukin 6 Receptor (IL6R) using HepaRG (AID 2283510). The gist of the method: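 Concentration-response in human liver HepaRG cells: eight concentrations from 100 uM downward by half-logs, 48 h exposure, 0.5% DMSO vehicle. IL6R mRNA change measured by qRT-PCR and fitted in both directions relative to vehicle.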

Read-out in experiment [4]: Potassium channel subfamily K member 1 (KCNK1), KCNK1 (gene 3775)
Description: LTEA_HepaRG_KCNK1: Life Technologies and Expression Analysis (LTEA) Assay for Potassium channel subfamily K member 1 (KCNK1) using HepaRG (AID 2283511). The gist of the method: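 Differentiated HepaRG cells, 48 h exposure in serum-free induction medium with 0.5% DMSO; 8 concentrations, half-log from 100 uM, duplicate. KCNK1 mRNA by qRT-PCR, normalized to ACTB, GAPDH, POLR2A; bidirectional fit vs DMSO.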

Read-out in experiment [5]: Keratin 19 (KRT19), KRT19 (gene 3880)
Description: LTEA_HepaRG_KRT19: Life Technologies and Expression Analysis (LTEA) Assay for Keratin 19 (KRT19) using HepaRG (AID 2283512). The gist of the method:
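Differentiated human HepaRG cells, plated 48 h, were exposed in duplicate for 48 h in serum-free induction medium to eight half-log concentrations up to 100 uM in 0.5% DMSO. KRT19 mRNA was quantified by qRT-PCR, normalized to ACTB, GAPDH and POLR2A, and fitted bidirectionally versus DMSO.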

Read-out in experiment [6]: JUN Transcription Factor, JUN (gene 3725)
Description: LTEA_HepaRG_JUN: Life Technologies and Expression Analysis (LTEA) Assay for JUN Transcription Factor using HepaRG (AID 2283513). The gist of the method: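 Human HepaRG liver cells receive test chemicals in 0.5% DMSO for 48 h across an eight-point range topping at 100 uM. Expression changes in JUN are scored in both directions against the DMSO vehicle.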

Read-out in experiment [7]: Lipase C (LIPC), LIPC (gene 3990)
Kind of experiment: LTEA_HepaRG_LIPC: Life Technologies and Expression Analysis (LTEA) Assay for Lipase C (LIPC) using HepaRG (AID 2283514). Summed up: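 HepaRG cells, 48 h after plating, treated in duplicate for 48 h in serum-free induction medium over 8 half-log concentrations from 100 uM, 0.5% DMSO. LIPC mRNA by TaqMan qRT-PCR normalized to ACTB/GAPDH/POLR2A; bidirectional fit versus DMSO.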

Read-out in experiment [8]: Lipoprotein lipase (LPL), LPL (gene 4023)
Description: LTEA_HepaRG_LPL: Life Technologies and Expression Analysis (LTEA) Assay for Lipoprotein lipase (LPL) using HepaRG (AID 2283515). The gist of the method: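 Differentiated HepaRG cells, plated 48 h, then exposed 48 h in serum-free induction medium to 8 concentrations (top 100 uM, half-log steps) in 0.5% DMSO, duplicate. LPL mRNA measured by qRT-PCR, normalized to ACTB, GAPDH and POLR2A.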

Read-out in experiment [9]: MicroRNA 122 (MIR122), gene 406906
Description: LTEA_HepaRG_MIR122: Life Technologies and Expression Analysis (LTEA) Assay for MicroRNA 122 (MIR122) using HepaRG (AID 2283516). Note: the transcript read is the microRNA miR-122. Summed up:
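HepaRG, 48 h exposure, 8-pt half-log from 100 uM, 0.5% DMSO; TaqMan qRT-PCR; bidirectional fit vs DMSO.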

Read-out in experiment [10]: matrix metalloproteinase-10 (MMP10), MMP10 (gene 4319)
Description: LTEA_HepaRG_MMP10: Life Technologies and Expression Analysis (LTEA) Assay for matrix metalloproteinase-10 (MMP10) using HepaRG (AID 2283517). The gist of the method:
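Differentiated HepaRG cells in serum-free induction medium exposed 48 h in duplicate to 8-point half-log series up to 100 uM in 0.5% DMSO. mRNA quantified by qRT-PCR, normalised to ACTB, GAPDH, POLR2A; bidirectional fit versus DMSO.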

Read-out in another experiment: MYC, MYC (gene 4609)
Kind of experiment: LTEA_HepaRG_MYC: Life Technologies and Expression Analysis (LTEA) Assay for MYC using HepaRG (AID 2283518). The gist of the method:
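Differentiated human HepaRG cells, plated 48 h then switched to serum-free induction medium, were exposed in duplicate for 48 h to 8-point half-log series up to 100 uM in 0.5% DMSO. MYC mRNA measured by qRT-PCR, normalized to ACTB/GAPDH/POLR2A.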

Read-out in experiment [11]: matrix metalloproteinase-3 (MMP3), MMP3 (gene 4314)
Kind of experiment: LTEA_HepaRG_MMP3: Life Technologies and Expression Analysis (LTEA) Assay for matrix metalloproteinase-3 (MMP3) using HepaRG (AID 2283519). The gist of the method: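 HepaRG cells (~100,000/well) in serum-free induction medium were dosed in duplicate for 48 h with an 8-point half-log series from 100 uM, 0.5% DMSO. MMP3 mRNA was quantified by Fluidigm TaqMan qRT-PCR, normalized to three housekeeping genes.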

Read-out in experiment [12]: Paternally Expressed 10 (PEG10), PEG10 (gene 23089)
Kind of experiment: LTEA_HepaRG_PEG10: Life Technologies and Expression Analysis (LTEA) Assay for Paternally Expressed 10 (PEG10) using HepaRG (AID 2283520).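 For AC50: PEG10 transcript by qRT-PCR normalised to ACTB GAPDH and POLR2A.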 Summed up: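 Chemicals tested on HepaRG cells for 48 h, highest concentration 100 uM. PEG10 expression assessed by qRT-PCR relative to DMSO control.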

Read-out in experiment [13]: Nuclear factor NF-kappa-B p105 subunit (Homo sapiens) (UniProt P19838)
Description: LTEA_HepaRG_NFKB1: Life Technologies and Expression Analysis (LTEA) Assay for Nuclear Factor Kappa B Subunit 1 (NFKB1) using HepaRG (AID 2283521).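 Note: TaqMan qRT-PCR transcript normalised to ACTB GAPDH and POLR2A housekeeping genes.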 The gist of the method: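 Differentiated human HepaRG cells were exposed for 48 h in serum-free induction medium to eight concentrations (top 100 uM, half-log steps, 0.5% DMSO), in duplicate. NFKB1 mRNA was measured by TaqMan qRT-PCR, normalized to ACTB/GAPDH/POLR2A, and fitted bidirectionally against DMSO.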

Read-out in experiment [14]: Protein phosphatase 2A (PPP2R4), PTPA (gene 5524)
Description: LTEA_HepaRG_PPP2R4: Life Technologies and Expression Analysis (LTEA) Assay for Protein phosphatase 2A (PPP2R4) using HepaRG (AID 2283522). The gist of the method:
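Gene-expression endpoint in HepaRG hepatic cells: 48 h treatment across eight half-log concentrations up to 100 uM in 0.5% DMSO. PPP2R4 mRNA by qRT-PCR, normalized to three endogenous control genes.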

Read-out in experiment [15]: Phosphatase and tensin (PTEN), PTEN (gene 5728)
Description: LTEA_HepaRG_PTEN: Life Technologies and Expression Analysis (LTEA) Assay for Phosphatase and tensin (PTEN) using HepaRG (AID 2283523). The gist of the method: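 HepaRG cells, 48 h after plating, exposed in duplicate for 48 h in serum-free induction medium to 8 half-log concentrations up to 100 uM (0.5% DMSO). PTEN mRNA by qRT-PCR, normalized to ACTB, GAPDH, POLR2A; bidirectional fit versus DMSO.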

Read-out in experiment [16]: solute carrier (SLC22A1), SLC22A1 (gene 6580)
Description: LTEA_HepaRG_SLC22A1: Life Technologies and Expression Analysis (LTEA) Assay for solute carrier (SLC22A1) using HepaRG (AID 2283524). Summed up: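 Differentiated human HepaRG cells in serum-free induction medium, exposed 48 h in duplicate to 8-point half-log series from 100 µM top in 0.5% DMSO. SLC22A1 mRNA by TaqMan qRT-PCR normalized to ACTB, GAPDH, POLR2A; bidirectional fit versus DMSO.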

Read-out in experiment [17]: Pyruvate Dehydrogenase Kinase 4 (PDK4), PDK4 (gene 5166)
Kind of experiment: LTEA_HepaRG_PDK4: Life Technologies and Expression Analysis (LTEA) Assay for Pyruvate Dehydrogenase Kinase 4 (PDK4) using HepaRG (AID 2283525). Summed up: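 HepaRG cells plated 48 h, then switched to serum-free induction medium and exposed in duplicate for 48 h to 8 half-log concentrations from 100 uM in 0.5% DMSO. PDK4 mRNA measured by qRT-PCR, normalized to ACTB, GAPDH and POLR2A; bidirectional fit versus DMSO.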

Read-out in experiment [18]: NAD(P)H dehydrogenase [quinone] 1 (NQO1), NQO1 (gene 1728)
Description: LTEA_HepaRG_NQO1: Life Technologies and Expression Analysis (LTEA) Assay for NAD(P)H dehydrogenase [quinone] 1 (NQO1) using HepaRG (AID 2283526). The gist of the method: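 Human HepaRG hepatic cells received chemicals for 48 h in serum-free induction medium with 0.5% DMSO, up to 100 uM. Expression was assessed by TaqMan qRT-PCR against housekeeping controls and fitted bidirectionally against DMSO.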

Read-out in experiment [19]: Nuclear factor erythroid 2-related factor 2 (Homo sapiens) (UniProt Q16236)
Description: LTEA_HepaRG_NFE2L2: Life Technologies and Expression Analysis (LTEA) Assay for Nuclear factor erythroid 2-related factor 2 (NFE2L2) Transcription Factor using HepaRG (AID 2283527).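 Note: TaqMan qRT-PCR transcript level normalised to ACTB GAPDH and POLR2A housekeeping genes.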 The gist of the method:
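Differentiated human HepaRG cells, serum-free induction medium, exposed 48 h in duplicate to eight half-log concentrations up to 100 uM in 0.5% DMSO. NFE2L2 mRNA by Fluidigm TaqMan qRT-PCR, normalised to ACTB, GAPDH, POLR2A; bidirectional change versus DMSO.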

The source made the active and inactive calls. Rule for the calls: active = hit-call score of the fitted dose curve at least 0.9, where 1 is the maximum; inactive = score below 0.9.

Chain of Nuclear factor NF-kappa-B p105 subunit (Homo sapiens) (P19838 whole entry, looked up): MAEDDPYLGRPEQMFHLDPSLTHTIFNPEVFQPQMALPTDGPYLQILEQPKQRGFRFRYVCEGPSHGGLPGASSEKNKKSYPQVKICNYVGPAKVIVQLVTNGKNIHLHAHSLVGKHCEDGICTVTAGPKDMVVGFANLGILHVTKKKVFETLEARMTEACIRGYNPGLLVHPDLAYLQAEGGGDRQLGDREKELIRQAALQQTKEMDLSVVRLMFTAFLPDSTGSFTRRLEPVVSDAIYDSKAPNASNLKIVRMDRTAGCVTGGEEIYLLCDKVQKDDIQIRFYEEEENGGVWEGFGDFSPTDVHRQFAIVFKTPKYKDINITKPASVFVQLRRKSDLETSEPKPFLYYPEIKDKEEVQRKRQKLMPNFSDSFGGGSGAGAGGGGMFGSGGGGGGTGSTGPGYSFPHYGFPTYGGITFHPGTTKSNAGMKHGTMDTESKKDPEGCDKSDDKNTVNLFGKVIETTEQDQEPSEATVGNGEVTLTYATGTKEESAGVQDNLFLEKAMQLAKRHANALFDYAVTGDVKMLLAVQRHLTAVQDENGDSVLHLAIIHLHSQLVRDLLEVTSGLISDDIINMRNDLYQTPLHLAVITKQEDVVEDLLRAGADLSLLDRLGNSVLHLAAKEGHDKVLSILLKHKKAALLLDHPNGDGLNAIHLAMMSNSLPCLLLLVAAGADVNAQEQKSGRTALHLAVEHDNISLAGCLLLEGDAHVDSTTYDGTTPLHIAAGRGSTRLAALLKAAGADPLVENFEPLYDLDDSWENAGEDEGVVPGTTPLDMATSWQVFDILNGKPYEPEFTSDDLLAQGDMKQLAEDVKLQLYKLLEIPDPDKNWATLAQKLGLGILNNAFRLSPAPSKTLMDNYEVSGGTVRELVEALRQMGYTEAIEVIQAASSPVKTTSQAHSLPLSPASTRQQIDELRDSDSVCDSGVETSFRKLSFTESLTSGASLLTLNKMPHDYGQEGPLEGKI
Chain of Nuclear factor erythroid 2-related factor 2 (Homo sapiens) (Q16236 whole entry, looked up): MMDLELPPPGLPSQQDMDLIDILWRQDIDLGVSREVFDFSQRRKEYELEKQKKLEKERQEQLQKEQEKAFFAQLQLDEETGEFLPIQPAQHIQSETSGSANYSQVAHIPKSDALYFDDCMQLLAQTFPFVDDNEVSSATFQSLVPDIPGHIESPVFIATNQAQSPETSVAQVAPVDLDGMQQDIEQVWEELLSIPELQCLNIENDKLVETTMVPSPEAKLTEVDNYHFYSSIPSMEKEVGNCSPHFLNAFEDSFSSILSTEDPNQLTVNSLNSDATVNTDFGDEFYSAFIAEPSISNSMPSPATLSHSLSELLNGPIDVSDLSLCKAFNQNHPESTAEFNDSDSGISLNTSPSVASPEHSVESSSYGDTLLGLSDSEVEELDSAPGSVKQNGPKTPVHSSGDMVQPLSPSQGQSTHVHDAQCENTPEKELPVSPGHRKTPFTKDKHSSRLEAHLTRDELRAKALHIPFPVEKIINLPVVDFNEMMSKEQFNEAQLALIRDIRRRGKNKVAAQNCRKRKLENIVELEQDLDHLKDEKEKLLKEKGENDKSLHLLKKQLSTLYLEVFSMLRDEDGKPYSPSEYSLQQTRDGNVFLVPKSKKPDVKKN

What is called AC50 is the concentration giving half of the maximal activity seen. For the molecule `Cc1ccccc1CO[C@@H]1C[C@@]2(C(C)C)CC[C@]1(C)O2`, the call in experiment [1], in experiment [2], in experiment [3], in experiment [4], in experiment [5] and in [6] was inactive. The outcome in [7] is “inactive”; in experiment [8], “inactive”; in experiment [9] it was “inactive”; in [10], “inactive”; with MYC, MYC (gene 4609) it was “inactive”; in experiment [11], “inactive”. The molecule was called inactive in experiment [12], in experiment [13], in experiment [14], in [15], in experiment [16] and in experiment [18]. Further, the molecule was classed as inactive in experiment [19]. For the same molecule, in [17], the AC50 is 50 µM (active).

As for `CCC(=O)O[C@H]1CC[C@H]2[C@@H]3CCC4=CC(=O)CC[C@]4(C)[C@H]3CC[C@]12C`, the molecule was called inactive in experiment [1], in experiment [3], in experiment [4], in experiment [5], in [6] and in experiment [7]. Further, the outcome was “inactive” in experiment [8]; “inactive” in experiment [9]; “inactive” in experiment [10]; “inactive” in the experiment with MYC, MYC (gene 4609); “inactive” in experiment [13]; “inactive” in experiment [14]. The result in experiment [15], in experiment [16], in [17], in experiment [18] and in experiment [19] was inactive. Moreover, the results for the AC50 in experiment [2], in [11] and in experiment [12] were 33.1 µM (active), 50 µM (active) and 13.3 µM (active), respectively.

For `O=S(=O)(O)C(F)(F)C(F)(F)C(F)(F)C(F)(F)C(F)(F)C(F)(F)F`, the result in experiment [1], in [2], in experiment [3], in [4], in experiment [5] and in [6] was inactive. The outcome in experiment [7] was “inactive”; in experiment [8], “inactive”; in experiment [9] it was “inactive”; in [10], “inactive”; in the experiment with MYC, MYC (gene 4609), “inactive”; in [11], “inactive”. The outcome in [12], in experiment [13], in experiment [14], in [16] and in experiment [18] was inactive. Also, the figures for the AC50 in experiment [15] and in experiment [17] were 10.3 µM (active) and 35.2 µM (active), respectively.
